These results are taken from paper PMC11062922 (Nature Chemical Biology, 2023).

Like-named read-outs stand apart in the source and are kept apart here.

Test [1] concerns CDK4. Also on record: species or system human, MV4-11 + K-562 + COLO205 + SK-N-BE2 + OVCAR-8. The conditions noted are these: read-out: apparent Kd; compound concentrations: 100 nM and 1000 nM (sheet 'Samples'), CATDS: 0.32683838675566101; n = 1.
For test [2], the system named is MAP2K2. The arrangement: species or system human, MV4-11 + K-562 + COLO205 + SK-N-BE2 + OVCAR-8. The conditions noted are these: read-out: apparent Kd; compound concentrations: 100 nM and 1000 nM (sheet 'Samples'), CATDS: 0.35471612701675298; n = 1.
The test system of test [3] is PDGFRB. Also on record: species or system human, MV4-11 + K-562 + COLO205 + SK-N-BE2 + OVCAR-8. As to conditions: read-out: apparent Kd; compound concentrations: 100 nM and 1000 nM (sheet 'Samples'), CATDS: 0.32038670462926999; n = 1.
The test system of test [4] is CDC42. The arrangement: species or system human, MV4-11 + K-562 + COLO205 + SK-N-BE2 + OVCAR-8. The conditions noted are these: read-out: apparent Kd, n = 1.
The test system of test [5] is CSNK1A1. Also on record: species or system human, MV4-11 + K-562 + COLO205 + SK-N-BE2 + OVCAR-8. As to conditions: read-out: apparent Kd, n = 1.
Test [6] concerns CSNK1D. The arrangement: species or system human, MV4-11 + K-562 + COLO205 + SK-N-BE2 + OVCAR-8. The conditions noted are these: read-out: apparent Kd, n = 1.
Test [7] concerns CSNK1E. Also on record: species or system human, MV4-11 + K-562 + COLO205 + SK-N-BE2 + OVCAR-8. The conditions noted are these: read-out: apparent Kd, n = 1.
For test [8], the system named is MAPK10. Also on record: species or system human, MV4-11 + K-562 + COLO205 + SK-N-BE2 + OVCAR-8. The conditions noted are these: read-out: apparent Kd; compound concentrations: 100 nM and 1000 nM (sheet 'Samples'), CATDS: 0.11305020597261101; n = 1.
The test system of test [9] is MAPK14. Also on record: species or system human, MV4-11 + K-562 + COLO205 + SK-N-BE2 + OVCAR-8. The conditions noted are these: read-out: apparent Kd, n = 1.
The subject of test [10] is MAPK9. Also on record: species or system human, MV4-11 + K-562 + COLO205 + SK-N-BE2 + OVCAR-8. The conditions noted are these: read-out: apparent Kd; compound concentrations: 100 nM and 1000 nM (sheet 'Samples'), CATDS: 8.8395799729483998E-2; n = 1.
Test [11] relates to MAPKAPK2. The arrangement: species or system human, MV4-11 + K-562 + COLO205 + SK-N-BE2 + OVCAR-8. As to conditions: read-out: apparent Kd, n = 1.
Test [12] deals with RIPK2. Also on record: species or system human, MV4-11 + K-562 + COLO205 + SK-N-BE2 + OVCAR-8. The conditions noted are these: read-out: apparent Kd; compound concentrations: 100 nM and 1000 nM (sheet 'Samples'), CATDS: 9.29117270749487E-2; n = 1.
The test system of test [13] is CSNK2A1;CSNK2A3. The arrangement: species or system human, MV4-11 + K-562 + COLO205 + SK-N-BE2 + OVCAR-8. The conditions noted are these: read-out: apparent Kd; compound concentrations:100 nM and 1000 nM (sheet 'Samples'); n = 1.
The test system of test [14] is CSNK2A2. The arrangement: species or system human, MV4-11 + K-562 + COLO205 + SK-N-BE2 + OVCAR-8. As to conditions: read-out: apparent Kd; compound concentrations:100 nM and 1000 nM (sheet 'Samples'); n = 1.
For test [15], the system named is NQO2. The arrangement: species or system human, MV4-11 + K-562 + COLO205 + SK-N-BE2 + OVCAR-8. As to conditions: read-out: apparent Kd; compound concentrations:100 nM and 1000 nM (sheet 'Samples'); n = 1.
The subject of test [16] is PRKD2. Also on record: species or system human, MV4-11 + K-562 + COLO205 + SK-N-BE2 + OVCAR-8. The conditions noted are these: read-out: apparent Kd; compound concentrations:100 nM and 1000 nM (sheet 'Samples'); n = 1.
The subject of test [17] is PRKD3. Also on record: species or system human, MV4-11 + K-562 + COLO205 + SK-N-BE2 + OVCAR-8. The conditions noted are these: read-out: apparent Kd; compound concentrations:100 nM and 1000 nM (sheet 'Samples'); n = 1.
Test [18] concerns CDK10. The arrangement: species or system human, MV4-11 + K-562 + COLO205 + SK-N-BE2 + OVCAR-8. As to conditions: read-out: apparent Kd; compound concentrations:100 nM and 1000 nM (sheet 'Samples'); n = 1.
Test [19] relates to CDK16. The arrangement: species or system human, MV4-11 + K-562 + COLO205 + SK-N-BE2 + OVCAR-8. As to conditions: read-out: apparent Kd; compound concentrations:100 nM and 1000 nM (sheet 'Samples'); n = 1.
In test [20] the test system is CDK17. The arrangement: species or system human, MV4-11 + K-562 + COLO205 + SK-N-BE2 + OVCAR-8. As to conditions: read-out: apparent Kd; compound concentrations:100 nM and 1000 nM (sheet 'Samples'); n = 1.
Test [21] relates to CDK2. Also on record: species or system human, MV4-11 + K-562 + COLO205 + SK-N-BE2 + OVCAR-8. As to conditions: read-out: apparent Kd; compound concentrations:100 nM and 1000 nM (sheet 'Samples'); n = 1.
In test [22] the test system is ERCC2. Also on record: species or system human, MV4-11 + K-562 + COLO205 + SK-N-BE2 + OVCAR-8. The conditions noted are these: read-out: apparent Kd; compound concentrations:100 nM and 1000 nM (sheet 'Samples'); n = 1.
Test [23] has as its system MYLK3. Also on record: species or system human, MV4-11 + K-562 + COLO205 + SK-N-BE2 + OVCAR-8. The conditions noted are these: read-out: apparent Kd; compound concentrations:100 nM and 1000 nM (sheet 'Samples'); n = 1.
For test [24], the target named is Q6ZSR9 (human, UniProt Q6ZSR9). Also on record: species or system MV4-11 + K-562 + COLO205 + SK-N-BE2 + OVCAR-8. The conditions noted are these: read-out: apparent Kd; compound concentrations:100 nM and 1000 nM (sheet 'Samples'); n = 1.
Q6ZSR9, sequence (Q6ZSR9 whole entry, looked up): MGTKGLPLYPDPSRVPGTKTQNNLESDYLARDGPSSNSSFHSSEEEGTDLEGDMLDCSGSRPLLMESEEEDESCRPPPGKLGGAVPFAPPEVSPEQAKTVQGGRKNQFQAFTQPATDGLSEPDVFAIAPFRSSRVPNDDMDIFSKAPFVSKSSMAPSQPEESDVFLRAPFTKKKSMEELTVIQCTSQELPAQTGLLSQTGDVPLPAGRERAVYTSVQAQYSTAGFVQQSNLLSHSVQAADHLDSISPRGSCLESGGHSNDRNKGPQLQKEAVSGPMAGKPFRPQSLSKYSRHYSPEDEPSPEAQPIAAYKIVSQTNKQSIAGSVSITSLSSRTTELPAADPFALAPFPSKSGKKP
Test [25] deals with TTK. Also on record: species or system human, MV4-11 + K-562 + COLO205 + SK-N-BE2 + OVCAR-8. The conditions noted are these: read-out: apparent Kd; compound concentrations:100 nM and 1000 nM (sheet 'Samples'); n = 1.
Test [26] relates to ERBB3. The arrangement: species or system human, MV4-11 + K-562 + COLO205 + SK-N-BE2 + OVCAR-8. The conditions noted are these: read-out: apparent Kd; compound concentrations:100 nM and 1000 nM (sheet 'Samples'); n = 1.
The test system of test [27] is RAB14. Also on record: species or system human, MV4-11 + K-562 + COLO205 + SK-N-BE2 + OVCAR-8. As to conditions: read-out: apparent Kd; compound concentrations:100 nM and 1000 nM (sheet 'Samples'); n = 1.
The mark [28] stands for this setting: compound concentrations:100 nM and 1000 nM (sheet 'Samples').

Turning to `COc1cc2ncn(-c3cc(OCc4ccccc4C(F)(F)F)c(C(=O)N(C)C)s3)c2cc1OC` [GSK1030062A], the potency estimated from few doses is 2020 nM in [1], 1720 nM in test [2] and 2110 nM in [3].
With `Fc1ccc(-c2nc3n(c2-c2ccncc2)CCS3)cc1` [GI98581X], the potency estimated from few doses in test [4] (compound concentrations: 100 nM and 1000 nM (sheet 'Samples'), CATDS: 8.3198711436125394E-2) is 1530 nM; in [5] (compound concentrations: 100 nM and 1000 nM (sheet 'Samples'), CATDS: 8.7123517988238197E-2) it was 1320 nM; in test [6] (compound concentrations: 100 nM and 1000 nM (sheet 'Samples'), CATDS: 0.37273157205877999) it was 87.9 nM; in test [7] (compound concentrations: 100 nM and 1000 nM (sheet 'Samples'), CATDS: 0.16724223379061501), 304 nM; in test [8] it was 666 nM; in [9] (compound concentrations: 100 nM and 1000 nM (sheet 'Samples'), CATDS: 9.3591045937798004E-2), 1070 nM. Further, the potency estimated from few doses in [10] is 1260 nM; in [11] (compound concentrations: 100 nM and 1000 nM (sheet 'Samples'), CATDS: 0.13823017842708299), 435 nM; in test [12] it was 1090 nM.
Consider `Cc1cccc(-c2nc(Nc3cccc(C(N)=O)c3)c3ccccc3n2)n1` [GW876019X], for which the potency estimated from few doses was 2080 nM in [4] (setting [28]); 1510 nM in [13]; 2230 nM in [14]; 1160 nM in test [15]; 739 nM in test [16]; 1510 nM in test [17].
With `CC(=O)Nc1cccc(C#Cc2cncnc2Nc2ccc(OCc3cccc(F)c3)c(Cl)c2)c1` [GW703087X], the potency estimated from few doses in test [18] was 1540 nM.
In the case of `NS(=O)(=O)c1ccc(N/N=C2\C(=O)Nc3ccc(C(=O)NCc4ccncc4)cc32)cc1` [GSK300657X], the potency estimated from few doses in [19] was 486 nM; in test [20] it was 957 nM; in test [21] it was 567 nM; in [13] it was 1460 nM; in test [14] it was 771 nM; in test [22] it was 2250 nM. For the same molecule, the potency estimated from few doses is 1620 nM in test [23], 2140 nM in [24] and 2100 nM in test [25].
On to `NC(=O)c1ccc(Oc2nccc(-c3c(-c4ccc(F)cc4)ncn3C3CCNCC3)n2)cc1` [SB-242718], for which the potency estimated from few doses in test [4] (setting [28]) was 922 nM; in test [5] (setting [28]), 2320 nM; in test [6] (setting [28]) it was 246 nM; in test [7] (setting [28]), 642 nM; in test [26], 1430 nM; in test [9] (setting [28]), 476 nM. In addition, the potency estimated from few doses in test [11] (setting [28]) is 18.3 nM; in test [27], 1380 nM.
